Details in all cases: concentration: 10 µM; 24 h
Test [1] has as its system HCC1569. Put plainly: cell number relative to DMSO (% of DMSO); higher = more cells (less growth inhibition / toxicity). In a few lines:
(§1)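 H1.0 nuclear intensity or cell number is expressed as percent of the plate control, with the median of replicates taken. HCC1569 and TDF cells were treated with compounds at 10 µM for 24 h at 37 °C, in triplicate, then fixed and immunostained for H1.0 with DAPI as a nuclear stain. HCC1569 values were smoothed to correct for positional effects.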

Test [2] concerns TDF. The test is described as above. In a few lines: as §1
Test [3] deals with HCC1569. Description: H1.0 immunofluorescence intensity relative to DMSO (% of DMSO); higher = stronger H1.0 induction, active = 140 or more. In a few lines: as §1
Test [4] deals with TDF. Put plainly: H1.0 immunofluorescence intensity relative to DMSO (% of DMSO); higher = stronger H1.0 induction, active = 120 or more. In a few lines: as §1

SMILES strings stand for the structures.
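Throughout, for H1.0 immunofluorescence intensity relative to DMSO: TDF is a line of transformed human dermal fibroblasts of mesenchymal origin.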
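Throughout, for cell number relative to DMSO: TDF denotes transformed human dermal fibroblasts of mesenchymal origin.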

In the case of `Nc1ncnc2c1nc(N)n2[C@@H]1O[C@H](CO)[C@@H](O)[C@H]1O`, the results for the cell number with HCC1569 [1] and with TDF [2] were 25.5 and 2.02, respectively. In the test on HCC1569 [3], the H1.0 immunofluorescence intensity is 76.3 (inactive).
As to `N#Cc1ccc2c(c1)CCN(CCC1CCC(NC(=O)c3ccnc4ccccc34)CC1)C2` (stereo unspecified), the figures for the H1.0 immunofluorescence intensity with TDF [4] and in the test with HCC1569 [3] were 90.6 (inactive) and 158 (active), respectively.
Consider `COS(=O)(=O)[O-].C[n+]1c2ccccc2nc2ccccc21` [5-methylphenazin-5-ium methyl sulfate], for which the figures for the cell number in the test with HCC1569 [1] and with TDF [2] were 28.1 and 4.9, respectively. In the test on HCC1569 [3], the H1.0 immunofluorescence intensity is 688 (active).
On to `O=C1NC(C(=O)O)CS1` (stereo unspecified) [Procysteine], for which the cell number was determined as 101 in the test with HCC1569 [1] and 110 in the test on TDF [2]. For the same compound, the H1.0 immunofluorescence intensity was 97.1 (inactive) in the test on TDF [4] and 98.1 (inactive) in the test on HCC1569 [3].
For `Br.CN(C)CCCC1(c2ccc(F)cc2)OCc2cc(C#N)ccc21` (stereo unspecified) [Citalopram hydrobromide] the same measures were 101, 103, 96 (inactive) and 92.5 (inactive).

The values are drawn from the supplement of paper PMC7156485.
